The text below walks through data of the supplement of paper PMC10105736.

Common to all, as to experiment: MAPPIT interaction score (arbitrary units); higher = stronger binary interaction signal, active = hit call of the paper
For one assay, the target named is rux. The conditions noted are these: MAPPIT configuration: N-N; pair source set: Finley_Y2H.
The target in a further assay is salr. The conditions noted are these: MAPPIT configuration: N-N; pair source set: Finley_Y2H.
The target in a further assay is sac. The conditions noted are these: MAPPIT configuration: N-N; pair source set: RRS.
In a further assay the target is ord. The conditions noted are these: MAPPIT configuration: N-N; pair source set: Lit-BM-16.
In a further assay the target is spir. The conditions noted are these: pair source set: RRS.
The target in a further assay is poly. Particulars: MAPPIT configuration: N-C; pair source set: screen_3.
Another assay addresses sip2. The conditions noted are these: MAPPIT configuration: N-N; pair source set: Curagen_low_conf.
Another assay concerns the target pip. Particulars: MAPPIT configuration: N-N; pair source set: Lit-BS-16.
In a further assay the target is ox. The conditions noted are these: MAPPIT configuration: N-N; pair source set: Curagen_low_conf.
A further assay deals with rst. Particulars: pair source set: Lit-BM-16.
The target in the next assay is ras. Particulars: MAPPIT configuration: N-N; pair source set: Finley_Y2H.
In a further assay the target is otp. Particulars: MAPPIT configuration: N-N; pair source set: screen_2.
A further assay deals with saturn. Particulars: MAPPIT configuration: N-C; pair source set: screen_4.
The next assay has as its target sqd. The conditions noted are these: MAPPIT configuration: N-C; pair source set: Lit-BM-16.

Values without a mark were called inactive.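 The calls were made as follows: active = MAPPIT score above the 99th percentile of random reference set scores in the same batch; inactive = at or below it.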
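Also: HEK293T cells with Epo stimulation, STAT-responsive firefly luciferase reporter, fold induction versus unstimulated cells divided by the larger fold induction of two negative controls lacking either bait or prey.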

B1: hfp (protein)
chain: MGSNDRASRSPRSDDQREISDMPATKRTRSDSGKSTDSKIPYLSQPLYDLKQTGDVKFGPGTRSALLGLLGGALPKLSSEQHDLVSKAKKYAMEQSIKMVLMKQTLAHQQQQLATQRTQVQRQQALALMCRVYVGSISFELKEDTIRVAFTPFGPIKSINMSWDPITQKHKGFAFVEYEIPEGAQLALEQMNGALMGGRNIKVGRPSNMPQAQQVIDEVQEEAKSFNRIYVASIHPDLSEEDIKSVFEAFGPILYCKLAQGTSLHTHKGYGFIEYANKQAMDEAIASMNLFDLGGQLLRVGRSITPPNALACPTTNSTMPTAAAVAAAAATAKIQALDAVASNAVLGLSQNTPVMAAGAVVTKVGAMPVVSAATSAAALHPALAQAAPALLPPGIFQAPTPVAPSLLGVPAGLQPLQAVVPTLPPPALLATPTLPMTVGGVGVGLVPTVATLAGAEASKGAAAAAALSAAANNAAVTAANLSENIKKAHEKQQEELQKKLMDEGDVQTLQQQENMSIKGQSARQLVMQRLMRPVDSRVIILRNMVGPEDVDETLQEEIQEECSKFGTVSRVIIFNEKQTENEDDDEAEIIVKIFVEFSAGAEAMRGKEALDGRFFGGRRVVAELYDQGIFDQGDLSG
As for B1, the MAPPIT interaction score with rux was 0.808.

B2: Pof (protein)
chain: MDSKRAALESGDGPDAKRLDTTDDQDKEASGGDGSQVMLAKHVAPYTGHGCTPPMESYLFEPTPAGSQLLPWKTSVDLDNDAELEKPTSDKKPDTAKLSRRELAKMRREHTLRALALERELTNKPGQTPASEVLLVRFPDPEITAPMLAGLSKDIRDVVLPISVAPRYCLVHLKAGADVEATICDINRVRFGTGHLRAELKPFSDEEQAEFIDPCSLYVGNIPFNMTTSAIKAYFANAMRVDIGVLKREKRARYAFVRYASPDQTMEAFKELVDSPLNSRTLTVRYRRLRKRAGMPMVQCATSFQALQSPNGDDDNTDCKVISPPPLESIIISDSDNCSDSSGNGKEDGKRKKKINEQEREIEKLKRQMAEYGAIIKSLQFRQNSLEDTFIPDLTPKVEPSVNPTGCLLGSNAVHLMRDIKKECDYLGIPDPVPATKPTTQAQDDSQKKAKRSCFGRLFTGPFRRGTSAMKTADEYEKDDRLEELYAQLERDPDP
With B2, the MAPPIT interaction score with salr is 0.283.

B3: insv (protein)
chain: MENQYQRIVSATAREDSQARRSKPLFLNAWSQTSSVDFEVLRSISAPDPQVEVENRALRDKVRYLEAKLQQHKDLLSQIHATSARMQQASSLLAESRPPTPPAVQSHHILTPPSSEICAPAQNPQILDYKIISAPDDADAIEIRLAAESLNSLSTSADSDRLEICLGDENHQQSNHHNSQQQYRISNGIKRDGSSESADTPLQFIKRRKLQEIQLQEEIPRQNIKLPAKPQVKARNGSFTDLNKGQQQNMDNVMVSIGPNNTCVPASVFENINWSVCSLATRKLLVTIFDRETLATHSMTGKPSPAFKDQDKPLKRMLDPGKIQDIIFAVTHKCNASEKEVRNAITTKCADENKMMKIQNVKRRSSGIKHEKENII
For B3, in the assay with sac, the MAPPIT interaction score was -0.275.

B4: Sce (protein)
chain: MTSLDPAPNKTWELSLYELQRKPQEVITDSTEIAVSPRSLHSELMCPICLDMLKKTMTTKECLHRFCSDCIVTALRSGNKECPTCRKKLVSKRSLRADPNFDLLISKIYPSREEYEAIQEKVMAKFNQTQSQQALVNSINEGIKLQSQNRPQRFRTKGGGGGGGGGGNGNGAANVAAPPAPGAPTAVGRNASNQMHVHDTASNDSNSNTNSIDRENRDPGHSGTSAASAITSASNAAPSSSANSGASTSATRMQVDDASNPPSVRSTPSPVPSNSSSSKPKRAMSVLTSERSEESESDSQMDCRTEGDSNIDTEGEGNGELGINDEIELVFKPHPTEMSADNQLIRALKENCVRYIKTTANATVDHLSKYLAMRLTLDLGADLPEACRVLNFCIYVAPQPQQLVILNGNQTLHQVNDKFWKVNKPMEMYYSWKKT
Consider B4, for which the MAPPIT interaction score in the assay with ord is 1.68.

B5: Acp1 (protein)
chain: MKFAVAVIFTLALAMGVQSSVIPLLSQVAGHGLSYTAVSGPAVVASPWAVPAAHWPAAVNVASWPPAAIHAAAPAVLAAPAPAVVAAHAPSVVVAPVAHSGVYTAQTRGAIHTAPLAGHIQSVASINAAPAPGTL
For B5, the values for the MAPPIT interaction score with spir (MAPPIT configuration: N-C) and with spir (MAPPIT configuration: N-N) were 0.0271 and 0.686, respectively.

B6: GstE14 (protein)
chain: MSQPKPILYYDERSPPVRSCLMLIKLLDIDVELRFVNLFKGEQFQKDFLALNPQHSVPTLVHGDLVLTDSHAILIHLAEKFDEGGSLWPQEHAERMKVLNLLLFECSFLFRRDSDFMSATVRQGFANVDVAHHERKLTEAYIIMERYLENSDFMAGPQLTLADLSIVTTLSTVNLMFPLSQFPRLRRWFTAMQQLDAYEANCSGLEKLRQTMESVGSFQFPSSSAVVTEKVE
As for B6, the MAPPIT interaction score with poly was -0.119.

B7: Mabi (protein)
chain: MEHHQIYRHKKFDMGRKIEKCDLQLKEELISRSGTPCTSRSPFDAANQSVSLGFSDQDADFPPLPKRRRLGSSSSSVSYQSASPIITEAIQDIFKYHVNMVRKFPKKERSPKDQERRNKNTIACRMSRRKKKFDDLQIEQQYKECSDEHLKIAEQSLRARVYLNHLKQLVKQEDHPLVSSRRVPEENTKSNFSIDYLIGGIKQEHA
For B7, the MAPPIT interaction score with sip2 is 0.378.

B8: Snp (protein)
chain: MALIKLARQLGLIDTIYVDGARPDPNNDPEESFNEDEVTEANSVPAKSKKSRKSKRLAMQPYSYVIAVDFEATCWEKQAPPEWREAEIIEFPAVLVNLKTGKIEAEFHQYILPFESPRLSAYCTELTGIQQKTVDSGMPLRTAIVMFNEWLRNEMRARNLTLPKMNKSNILGNCAFVTWTDWDFGICLAKECSRKGIRKPAYFNQWIDVRAIYRSWYKYRPCNFTDALSHVGLAFEGKAHSGIDDAKNLGALMCKMVRDGALFSITKDLTPYQQLNPRFVL
On to B8, for which the MAPPIT interaction score with pip was -0.236.

B9: eEF1beta (protein)
chain: MAFGDVTTPQGLKELNAFLADNSYISGYTPSKADLSVFDALGKAPSADNVNVARWYRHIASFEAAERAAWSGTPLPQLAGGKPTVAAAAKPAADDDDDVDLFGSDDEEDEEAERIKQERVAAYAAKKSKKPALIAKSSVLLDVKPWDDETDMKEMENNVRTIEMDGLLWGASKLVPVGYGINKLQIMCVIEDDKVSIDLLQEKIEEFEDFVQSVDIAAFNKI
B9: the MAPPIT interaction score in the assay with ox was 0.286.

B10: rst (protein)
chain: MLHTMQLLLLATIVGMVRSSPYTSYQNQRFAMEPQDQTAVVGARVTLPCRVINKQGTLQWTKDDFGLGTSRDLSGFERYAMVGSDEEGDYSLDIYPVMLDDDARYQCQVSPGPEGQPAIRSTFAGLTVLVPPEAPKITQGDVIYATEDRKVEIECVSVGGKPAAEITWIDGLGNVLTDNIEYTVIPLPDQRRFTAKSVLRLTPKKEHHNTNFSCQAQNTADRTYRSAKIRVEVKYAPKVKVNVMGSLPGGAGGSVGGAGGGSVHMSTGSRIVEHSQVRLECRADANPSDVRYRWFINDEPIIGGQKTEMVIRNVTRKFHDAIVKCEVQNSVGKSEDSETLDISYAPSFRQRPQSMEADVGSVVSLTCEVDSNPQPEIVWIQHPSDRVVGTSTNLTFSVSNETAGRYYCKANVPGYAEISADAYVYLKGSPAIGSQRTQYGLVGDTARIECFASSVPRARHVSWTFNGQEISSESGHDYSILVDAVPGGVKSTLIIRDSQAYHYGKYNCTVVNDYGNDVAEIQLQAKKSVSLLMTIVGGISVVAFLLVLTILVVVYIKCKKRTKLPPADVISEHQITKNGGVSCKLEPGDRTSNYSDLKVDISGGYVPYGDYSTHYSPPPQYLTTCSTKSNGSSTIMQNNHQNQLQLQQQQQQSHHQHHTQTTTLPMTFLTNSSGGSLTGSIIGSREIRQDNGLPSLQSTTASVVSSSPNGSCSNQSTTAATTTTTHVVVPSSMALSVDPRYSAIYGNPYLRSSNSSLLPPPTAV
On to B10, for which the MAPPIT interaction score with rst (MAPPIT configuration: N-C) was 1.64; in the assay with rst (MAPPIT configuration: N-N) it was 0.661.

B11: peg (protein)
chain: MKLSAVLLAIALLALSLVQCLGLPDPSTKCVMECDTQEYRSICAADDKGSTKTYRNLCVMKTENCLQNANFQKISDKECP
On to B11, for which the MAPPIT interaction score in the assay with ras is -1.69.

B12: H15 (protein)
chain: MLLSNQPANTKPQQTPSPSQTQNFKSKLQQQIVSAAAAAAANIANGSSHHHHHQNHHHHHPLNNHHNHNHNQHNISFATDFSIAAIMARGGNAPSSREPSERSLSPASVERYSGQDADDDVDVDVVDCSDSEMPSATAAAAAAATTAAAAAAALQAQQQARQALRVAQQQQQQQQQQRQQTHHHATTGKQQRQHHNHHSSNTNNSSNSGNSNTNSKSSSQRGRSAAAVGAAATPSPPPPPPSQSPEELERLSPEESPAQQPTPKIVGSCNCDDLTPVQCHLETKELWDKFHELGTEMIITKSGRRMFPTVRVSFSGPLRQIQPADRYAVLLDVVPLDSRRYRYAYHRSSWLVAGKADPPPPSRIYAHPDCPLSPEALRKQVVSFEKVKLTNNEMDKSGQVVLNSMHRYQPRIHLVRLSHGQSIPGSPKELQDMDHKTFVFPETVFTAVTAYQNQLITKLKIDSNPFAKGFRDSSRLSDFDRDPMDAFFFDQHMRTAPLRFFPDPLMSQLTPQEADAASMALLEKARQHLQMFGRSPYTEMLLPHLYQRSAAPPPPPPAPHLSAFQLGMWQQQWPQLTAGFLASANQQAALALAAAGANRTPPPSMAVAPPAPATPTSSCGSASPDLRARPQLNHYPQRFSPYQVPQHQASPPASNRAESP
In the case of B12, the MAPPIT interaction score with otp is 0.104.

B13: ORMDL (protein)
chain: MTSIAGGHGEANPNSSWLSARGFWLAYLLGLLSVHLLFLSVPFVSIPWAWTATNLLHNAAHLYFLHVIKGAPWLSTENDPSRRWTHWEQIDDGVQMTTTRKFLTAVPIVLFLLTCLYTRNNTEHFIPNFISLVVVTLPKLPQFHGVRLFNINKY
As to B13, the MAPPIT interaction score with saturn is 0.115.

B14: Hrb27C (protein)
chain: MEEDERGKLFVGGLSWETTQENLSRYFCRFGDIIDCVVMKNNESGRSRGFGFVTFADPTNVNHVLQNGPHTLDGRTIDPKPCNPRTLQKPKKGGGYKVFLGGLPSNVTETDLRTFFNRYGKVTEVVIMYDQEKKKSRGFGFLSFEEESSVEHVTNERYINLNGKQVEIKKAEPRDGSGGQNSNNSTVGGAYGKLGNECSHWGPHHAPINMMQGQNGQMGGPPLNMPIGAPNMMPGYQGWGTSPQQQQYGYGNSGPGSYQGWGAPPGPQGPPPQWSNYAGPQQTQGYGGYDMYNSTSTGAPSGPSGGGSWNSWNMPPNSAGPTGAPGAGAGTATDMYSRAQAWATGGPSTTGPVGGMPRTGPGNSASKSGSEYDYGGYGSGYDYDYSNYVKQEGASNYGAGPRSAYGNDSSTQPPYATSQAV
For B14, in the assay with sqd, the MAPPIT interaction score is 2.4.
